Data as given in the supplement of paper PMC11732987, “Enantioselective OTUD7B fragment discovery through chemoproteomics screening and high-throughput optimisation” (Communications Chemistry, 2025).

What was measured:
Assay in all cases: log2 ratio of Biotin-Ahx-Ub-VS probe labelling (fragment/DMSO); higher = less target engagement (more negative = stronger competition), active = hit call of the paper (q ≤ 0.05, log2 ratio ≤ -1)
Conditions in all cases: compound concentration: 200 uM; treatment time: 3 h
ALG13 = target: T1, ALG13 (UniProt Q9NP73)
T1 sequence (whole entry): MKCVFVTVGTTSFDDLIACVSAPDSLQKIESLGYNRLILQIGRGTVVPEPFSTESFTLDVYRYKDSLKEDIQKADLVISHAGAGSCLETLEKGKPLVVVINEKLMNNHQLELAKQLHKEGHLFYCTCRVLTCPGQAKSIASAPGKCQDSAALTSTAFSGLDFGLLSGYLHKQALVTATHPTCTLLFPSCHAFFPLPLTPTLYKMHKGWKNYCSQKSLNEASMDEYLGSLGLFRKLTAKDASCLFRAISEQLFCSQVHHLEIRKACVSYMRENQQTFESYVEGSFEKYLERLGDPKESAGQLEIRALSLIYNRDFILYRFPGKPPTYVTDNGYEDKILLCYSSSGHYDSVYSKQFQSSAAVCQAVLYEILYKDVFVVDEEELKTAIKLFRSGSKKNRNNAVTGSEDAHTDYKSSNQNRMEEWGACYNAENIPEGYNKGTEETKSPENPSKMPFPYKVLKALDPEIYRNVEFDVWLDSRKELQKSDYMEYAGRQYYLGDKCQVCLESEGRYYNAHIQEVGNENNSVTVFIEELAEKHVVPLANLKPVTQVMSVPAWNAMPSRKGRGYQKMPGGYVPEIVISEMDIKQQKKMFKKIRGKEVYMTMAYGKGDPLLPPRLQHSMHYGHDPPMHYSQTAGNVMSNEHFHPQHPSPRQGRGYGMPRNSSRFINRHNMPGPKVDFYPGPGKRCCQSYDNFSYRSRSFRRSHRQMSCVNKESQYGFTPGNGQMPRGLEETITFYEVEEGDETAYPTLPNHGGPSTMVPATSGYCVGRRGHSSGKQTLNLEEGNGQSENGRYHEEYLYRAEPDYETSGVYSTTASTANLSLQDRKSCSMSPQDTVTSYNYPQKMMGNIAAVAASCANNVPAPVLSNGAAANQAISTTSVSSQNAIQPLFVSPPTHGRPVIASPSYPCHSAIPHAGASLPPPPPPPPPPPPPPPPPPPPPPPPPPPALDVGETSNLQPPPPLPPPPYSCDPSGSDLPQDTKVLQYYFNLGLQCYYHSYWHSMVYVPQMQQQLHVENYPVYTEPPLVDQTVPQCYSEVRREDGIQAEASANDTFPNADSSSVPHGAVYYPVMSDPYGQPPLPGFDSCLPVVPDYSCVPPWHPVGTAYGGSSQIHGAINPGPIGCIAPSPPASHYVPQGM
Outline: (§1)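 Average log2 ratios of fragment over vehicle were obtained by unpaired t-test from global-median-normalised Spectronaut label-free quantities. Proteins with ≥2 unique peptides were included. HEK293T lysate (495 µg per sample) was treated in triplicate with fragment at 200 µM or vehicle for 3 h, then with Biotin-Ahx-Ub-VS at 0.5 µM final for 1 h, and labelled DUBs were NeutrAvidin-enriched and run by diaPASEF LC-MS/MS.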

ATXN3 = ATXN3 (UniProt P54252)
Sequence of ATXN3 (P54252 whole entry): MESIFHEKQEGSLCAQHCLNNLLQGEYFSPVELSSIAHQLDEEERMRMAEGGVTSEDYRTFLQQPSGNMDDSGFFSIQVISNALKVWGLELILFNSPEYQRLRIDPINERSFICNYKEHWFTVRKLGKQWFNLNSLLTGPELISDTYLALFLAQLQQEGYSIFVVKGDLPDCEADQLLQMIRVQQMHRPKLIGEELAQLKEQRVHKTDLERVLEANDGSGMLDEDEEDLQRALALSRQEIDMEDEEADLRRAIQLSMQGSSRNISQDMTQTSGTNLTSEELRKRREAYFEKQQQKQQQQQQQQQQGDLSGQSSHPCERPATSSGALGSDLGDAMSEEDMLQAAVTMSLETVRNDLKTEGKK
Outline: as §1

BAP1 = target: T2, BAP1 (UniProt Q92560)
T2 sequence (whole entry): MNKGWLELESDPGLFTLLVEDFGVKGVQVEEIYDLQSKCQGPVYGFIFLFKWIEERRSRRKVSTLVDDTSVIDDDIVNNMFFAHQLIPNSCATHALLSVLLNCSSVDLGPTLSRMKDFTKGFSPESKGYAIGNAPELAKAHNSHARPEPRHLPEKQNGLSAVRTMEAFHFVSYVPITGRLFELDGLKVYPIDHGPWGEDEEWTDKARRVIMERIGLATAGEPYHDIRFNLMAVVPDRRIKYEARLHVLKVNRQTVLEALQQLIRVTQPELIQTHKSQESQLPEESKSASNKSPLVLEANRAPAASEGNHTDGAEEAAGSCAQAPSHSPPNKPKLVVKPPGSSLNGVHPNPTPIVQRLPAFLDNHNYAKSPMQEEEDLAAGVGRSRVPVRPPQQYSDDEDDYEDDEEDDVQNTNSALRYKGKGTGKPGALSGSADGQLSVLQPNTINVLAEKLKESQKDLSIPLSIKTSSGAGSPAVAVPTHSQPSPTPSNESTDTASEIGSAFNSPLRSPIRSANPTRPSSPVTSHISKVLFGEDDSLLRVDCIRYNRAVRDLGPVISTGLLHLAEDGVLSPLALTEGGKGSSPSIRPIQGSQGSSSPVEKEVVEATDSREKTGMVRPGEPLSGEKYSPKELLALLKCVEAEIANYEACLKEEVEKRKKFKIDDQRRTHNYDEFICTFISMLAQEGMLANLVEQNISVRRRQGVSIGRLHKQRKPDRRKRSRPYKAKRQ
Outline: as §1

EIF3F = EIF3F (UniProt O00303)
Sequence of EIF3F (O00303 whole entry): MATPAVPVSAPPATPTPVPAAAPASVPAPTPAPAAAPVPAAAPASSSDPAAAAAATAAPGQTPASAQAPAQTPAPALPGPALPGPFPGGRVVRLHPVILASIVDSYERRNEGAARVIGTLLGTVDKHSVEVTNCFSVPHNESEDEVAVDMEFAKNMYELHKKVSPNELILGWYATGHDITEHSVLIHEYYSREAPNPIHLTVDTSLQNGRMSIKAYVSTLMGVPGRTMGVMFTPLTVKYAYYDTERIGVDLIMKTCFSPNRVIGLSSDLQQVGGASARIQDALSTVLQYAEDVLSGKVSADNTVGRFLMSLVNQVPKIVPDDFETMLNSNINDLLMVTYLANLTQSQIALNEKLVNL
Outline: as §1

EIF3H = EIF3H (UniProt O15372)
Sequence of EIF3H (O15372 whole entry): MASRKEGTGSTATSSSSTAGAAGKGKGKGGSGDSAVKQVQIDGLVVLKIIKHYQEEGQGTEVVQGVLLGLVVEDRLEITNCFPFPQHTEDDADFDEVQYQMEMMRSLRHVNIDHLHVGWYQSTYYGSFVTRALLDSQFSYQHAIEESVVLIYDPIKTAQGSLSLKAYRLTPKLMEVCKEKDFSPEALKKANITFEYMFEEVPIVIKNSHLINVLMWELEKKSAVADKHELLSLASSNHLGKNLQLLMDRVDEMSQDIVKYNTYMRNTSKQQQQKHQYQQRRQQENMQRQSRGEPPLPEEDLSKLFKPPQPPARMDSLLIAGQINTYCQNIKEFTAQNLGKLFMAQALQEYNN
Outline: as §1

FAM105A = target: T3, FAM105A (UniProt Q9NUU6)
T3 sequence (whole entry): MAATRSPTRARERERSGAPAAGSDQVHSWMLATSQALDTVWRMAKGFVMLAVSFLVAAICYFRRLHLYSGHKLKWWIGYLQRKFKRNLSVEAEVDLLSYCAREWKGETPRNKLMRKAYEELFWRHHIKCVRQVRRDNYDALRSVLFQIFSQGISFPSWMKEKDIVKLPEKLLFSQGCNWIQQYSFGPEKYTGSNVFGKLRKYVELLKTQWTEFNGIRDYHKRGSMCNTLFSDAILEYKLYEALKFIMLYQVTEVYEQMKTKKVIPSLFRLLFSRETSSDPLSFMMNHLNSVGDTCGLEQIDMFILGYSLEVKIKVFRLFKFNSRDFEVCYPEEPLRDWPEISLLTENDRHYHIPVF
Outline: as §1

OTUB1 = OTUB1 (UniProt Q96FW1)
Sequence of OTUB1 (Q96FW1 whole entry): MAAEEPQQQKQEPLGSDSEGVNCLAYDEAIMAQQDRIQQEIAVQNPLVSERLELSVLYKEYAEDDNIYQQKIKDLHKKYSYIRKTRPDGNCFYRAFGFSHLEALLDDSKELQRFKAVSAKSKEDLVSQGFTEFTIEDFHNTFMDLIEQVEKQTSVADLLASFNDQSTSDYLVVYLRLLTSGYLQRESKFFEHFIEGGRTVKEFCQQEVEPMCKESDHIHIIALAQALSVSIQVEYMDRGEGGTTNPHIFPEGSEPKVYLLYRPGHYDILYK
Outline: as §1

OTUD4 = target: T4, OTUD4 (UniProt Q01804)
T4 sequence (whole entry): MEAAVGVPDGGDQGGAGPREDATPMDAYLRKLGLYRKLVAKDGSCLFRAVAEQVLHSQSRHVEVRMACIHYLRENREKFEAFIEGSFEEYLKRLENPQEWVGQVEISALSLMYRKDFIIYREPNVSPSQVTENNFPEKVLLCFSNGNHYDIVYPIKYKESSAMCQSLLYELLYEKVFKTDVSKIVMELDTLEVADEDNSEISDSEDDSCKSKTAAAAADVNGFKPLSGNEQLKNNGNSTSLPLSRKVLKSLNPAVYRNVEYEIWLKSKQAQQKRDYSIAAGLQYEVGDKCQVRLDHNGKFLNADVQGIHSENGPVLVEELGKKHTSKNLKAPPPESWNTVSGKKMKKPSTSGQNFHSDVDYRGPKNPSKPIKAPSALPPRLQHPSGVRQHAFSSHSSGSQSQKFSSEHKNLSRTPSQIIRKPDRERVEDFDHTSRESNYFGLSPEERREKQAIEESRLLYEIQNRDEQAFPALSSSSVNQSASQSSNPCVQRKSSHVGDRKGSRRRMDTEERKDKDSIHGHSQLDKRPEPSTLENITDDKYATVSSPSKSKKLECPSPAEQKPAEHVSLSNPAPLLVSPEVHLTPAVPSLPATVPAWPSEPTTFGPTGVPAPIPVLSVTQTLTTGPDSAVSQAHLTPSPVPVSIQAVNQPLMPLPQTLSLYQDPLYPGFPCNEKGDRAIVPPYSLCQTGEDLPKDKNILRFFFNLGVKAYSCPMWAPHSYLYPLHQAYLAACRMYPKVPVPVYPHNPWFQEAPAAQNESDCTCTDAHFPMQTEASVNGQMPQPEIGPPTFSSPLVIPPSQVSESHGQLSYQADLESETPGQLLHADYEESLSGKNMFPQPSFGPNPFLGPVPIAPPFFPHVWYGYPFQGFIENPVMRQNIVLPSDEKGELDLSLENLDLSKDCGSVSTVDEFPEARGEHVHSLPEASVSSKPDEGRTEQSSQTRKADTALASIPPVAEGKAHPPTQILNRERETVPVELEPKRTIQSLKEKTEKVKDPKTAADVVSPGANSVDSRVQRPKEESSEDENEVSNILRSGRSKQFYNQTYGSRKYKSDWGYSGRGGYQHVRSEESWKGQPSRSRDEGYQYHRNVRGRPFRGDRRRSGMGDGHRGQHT
Outline: as §1

OTUD5 = target: T5, OTUD5 (UniProt Q96G74)
T5 sequence (whole entry): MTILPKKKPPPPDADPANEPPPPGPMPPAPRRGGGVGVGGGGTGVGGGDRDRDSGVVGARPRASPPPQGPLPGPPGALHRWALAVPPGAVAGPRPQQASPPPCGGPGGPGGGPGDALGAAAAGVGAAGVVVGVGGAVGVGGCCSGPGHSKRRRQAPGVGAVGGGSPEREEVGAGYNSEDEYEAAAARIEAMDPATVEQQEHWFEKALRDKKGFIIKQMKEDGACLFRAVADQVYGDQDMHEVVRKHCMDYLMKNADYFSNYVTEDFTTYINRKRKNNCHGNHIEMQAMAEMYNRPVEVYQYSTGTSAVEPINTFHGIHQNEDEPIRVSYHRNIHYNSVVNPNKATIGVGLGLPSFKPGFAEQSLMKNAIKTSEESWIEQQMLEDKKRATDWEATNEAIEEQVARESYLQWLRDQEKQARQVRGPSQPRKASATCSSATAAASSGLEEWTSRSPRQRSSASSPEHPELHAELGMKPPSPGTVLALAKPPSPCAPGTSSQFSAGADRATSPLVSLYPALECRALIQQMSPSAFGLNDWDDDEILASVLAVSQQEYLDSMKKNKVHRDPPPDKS
Outline: as §1

Measured: log2 ratio of Biotin-Ahx-Ub-VS probe labelling

Cc1nc(CN2CCCN(C(=O)CCl)CC2)no1.Cl
inactive: ALG13 -0.458 | ATXN3 0.224 | BAP1 0.234 | EIF3F -0.233 | EIF3H 0.122 | FAM105A -0.14 | OTUB1 0.0104 | OTUD4 0.243 | OTUD5 -0.0201
